The source of these data is PubChem BioAssay (NCATS).

Results filed as inconclusive are left out. Entries that show only a call come without a potency. Active and inactive are the calls of the source. Calls follow the shape of the dose curve; as a rule, active = well fitted curve in the direction sought with a large enough effect; inconclusive = small, poorly fitted or top-dose-only effect, or another doubt; inactive = no such curve, though single readings can be large; an effect the other way counts as inactive or inconclusive.

Test [1] in a line: qHTS assay to identify small molecule inhibitors of chordoma cells - UCH-1 (AID 1259355). Also: nearly all actives have a fitted effect of over 55% in size. Also: potency is read from the fitted curve at half-maximal effect; series mostly up to about 46 µM. In short, it runs like this:
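Cells (800/well) were seeded and left overnight at 37 C, 5% CO2, then treated with drugs at 15 concentrations plus a combination mix of auranofin, camptothecin, doxorubicin, rubitecan and topotecan. Viability after 48hr was read by CellTiter-Glo luminescence.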
A general note: qHTS replaces the single test concentration by a dilution series.

Test [2] in a line: qHTS assay to identify small molecule inhibitors of chordoma cells - UCH-2 (AID 1259356). Also: series mostly up to about 46 µM.

For the molecule `CC(Cc1ccc(O)c(O)c1)C(C)Cc1ccc(O)c(O)c1` (centres undefined), the Potency result in test [1] was “inactive”. With `CC(C)(C)C(=O)OCOC(=O)[C@@H]1N2C(=O)[C@@H](N=CN3CCCCCC3)[C@H]2SC1(C)C`, the Potency result in test [1] was “inactive”.

For `CCCCC(=O)OCC(=O)[C@]1(O)Cc2c(O)c3c(c(O)c2[C@@H](O[C@H]2C[C@H](NC(=O)C(F)(F)F)[C@H](O)[C@H](C)O2)C1)C(=O)c1c(OC)cccc1C3=O`, in test [1], the Potency was 6.31 µM (active).

`Clc1cc(Cl)c(OCC#CI)cc1Cl`: the Potency entry in test [1] and in test [2] was “inactive” in each case. Turning to `Cc1cc(C(=O)NNCc2ccccc2)no1`, the Potency entry in test [1] and in test [2] was “inactive” throughout. For `CCC(=O)O[C@]1(C(=O)CCl)[C@@H](C)C[C@H]2[C@@H]3C[C@H](F)C4=CC(=O)C=C[C@]4(C)[C@@]3(F)[C@@H](O)C[C@@]21C`, in test [1], the Potency result is “inactive”. In the case of `COC(=O)[C@H]1[C@H]2CC3c4[nH]c5ccccc5c4CCN3C[C@@H]2CC[C@@H]1O` (some centres undefined), the Potency entry in test [1] is “inactive”. For `CN1CCC(CN2c3ccccc3Sc3ccccc32)C1` (centres undefined), the Potency entry in test [1] was “inactive”. Same read-out and setting: the value for `CCCCCC(CC)COC(=O)CC(C(=O)OCC(CC)CCCC)S(=O)(=O)O` (centres undefined) was “inactive”; that for `CN=C(NC#N)Nc1ccc(C2=NNC(=O)C[C@@H]2C)cc1` was “inactive”; that for `CCCC(=O)Nc1ncnc2c1ncn2C1OC2COP(=O)(O)OC2C1OC(=O)CCC` (centres undefined) was “inactive”. `COC(F)(F)C(Cl)Cl`: the Potency result in test [1] and in test [2] was “inactive” throughout. In the case of `Oc1cc(O)c2c(c1)OC(c1ccc(O)c(O)c1)C(O)C2` (centres undefined), the Potency result in test [1] was “inactive”. Same read-out and setting: the value for `Cc1cc(CC(C)CC(C)(C)C)n(O)c(=O)c1` (centres undefined) (tested in a mixture with another compound) was “inactive”. For the molecule `C[C@@H]1[C@H](O)[C@@H](C)/C=C/C=C\C=C\C=C\C=C\C=C\C=C\[C@H](O[C@@H]2O[C@H](C)[C@@H](O)[C@H](N)[C@@H]2O)C[C@@H]2O[C@](O)(C[C@@H](O)C[C@@H](O)[C@H](O)CC[C@@H](O)C[C@@H](O)CC(=O)O[C@H]1C)C[C@H](O)[C@H]2C(=O)O` (stereo in doubt), the Potency entry in test [1] and in test [2] was “inactive” each time.
